Records with an inconclusive call do not appear. Active and inactive are the calls of the source. Unless noted, the call rests on the fitted dose curve; in most records, active means well fitted curve in either direction with a large enough effect (not every such curve was filed as active); inconclusive means small, poorly fitted or top-dose-only effect, or another doubt; inactive means flat fitted curve, though single readings scatter.
Key:
[1] = molecular target: Lysosomal acid glucosylceramidase (Homo sapiens) (UniProt P04062); test: Glucocerebrosidase-p2 (AID 348; in the data active means potency below about 10 µM; further: potency means the concentration at half of the fitted maximal effect); settings: purified GBA, blue fluorogenic substrate, 40 min
Chain of Lysosomal acid glucosylceramidase (Homo sapiens) (P04062 whole entry, looked up): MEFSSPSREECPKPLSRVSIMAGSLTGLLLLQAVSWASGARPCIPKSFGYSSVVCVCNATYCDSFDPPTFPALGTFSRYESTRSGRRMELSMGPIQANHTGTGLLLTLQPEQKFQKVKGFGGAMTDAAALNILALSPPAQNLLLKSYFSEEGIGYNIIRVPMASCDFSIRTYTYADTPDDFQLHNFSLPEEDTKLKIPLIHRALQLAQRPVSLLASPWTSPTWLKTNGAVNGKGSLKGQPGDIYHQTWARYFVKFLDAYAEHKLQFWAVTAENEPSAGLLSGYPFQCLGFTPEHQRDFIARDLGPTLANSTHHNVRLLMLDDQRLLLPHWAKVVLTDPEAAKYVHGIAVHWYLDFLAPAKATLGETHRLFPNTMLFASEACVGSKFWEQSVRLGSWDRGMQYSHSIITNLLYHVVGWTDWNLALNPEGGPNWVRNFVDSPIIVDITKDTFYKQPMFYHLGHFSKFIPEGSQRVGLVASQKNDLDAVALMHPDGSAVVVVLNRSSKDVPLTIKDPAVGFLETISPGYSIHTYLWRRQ
Method in brief: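 Normal human glucocerebrosidase (0.2 nM) with blue fluorogenic substrate (80 uM final) in citrate/phosphate pH 5.9 with 10mM sodium taurocholate, 0.01% tween-20; 40 min RT, NaOH/glycine stop; fluorescence Ex 365/Em 440; AC50 from a titration from 0.6 nM upwards.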

[2] = AP1 Signaling Pathway (AID 357); settings: ME-180 AP-1-bla reporter, EGF-induced, beta-lactamase ratio, 5 h; at 7.69 µM (top of the series) unless noted;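 further: ME-180 reporter cells stimulated with EGF at its EC50 level; on the % scale 0 is the no-effect control and ±100 the full control effect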
Method in brief: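 A ratiometric CCF4 readout (405 nm excitation; 460 and 530 nm emission) quantified AP-1-driven beta-lactamase in ME-180 cells after 5 h with compound and EC50 EGF; AC50 values were derived for activators and inhibitors.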

[3] = Stat Signaling Pathway (AID 446); settings: ME-180 (cervical carcinoma) SIE beta-lactamase reporter, IL-6 stimulated, 5 h; at 7.69 µM (top of the series) unless noted;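 further: ME-180 cervical cancer cells given 40 pM IL-6 alongside compound; SIE-controlled beta-lactamase reporter measured as 460/530 nm FRET emission ratio; on the % scale 0 is the no-effect control and ±100 the full control effect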
Method in brief: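 FRET read-out (405 nm excitation, 460/530 nm emission) of a beta-lactamase reporter under a STAT-inducible element in ME-180 cervical carcinoma cells. Cells with compound receive 40 pM IL-6 for 5 h. Values are normalised to AC90 stimulation and AC90 JAK-inhibitor controls.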

[4] = molecular target: Glucocorticoid receptor (Homo sapiens) (UniProt P04150); test: GR-GFP Redistribution (AID 450;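 active means compounds whose dose series gives a full or clear partial fitted curve of increased nuclear translocation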; further: potency means the concentration at half of the fitted maximal effect); settings: U2OS GR-GFP nuclear translocation, laser cytometry, 2 h
Chain of Glucocorticoid receptor (Homo sapiens) (P04150 whole entry, looked up, the tested form may be a part): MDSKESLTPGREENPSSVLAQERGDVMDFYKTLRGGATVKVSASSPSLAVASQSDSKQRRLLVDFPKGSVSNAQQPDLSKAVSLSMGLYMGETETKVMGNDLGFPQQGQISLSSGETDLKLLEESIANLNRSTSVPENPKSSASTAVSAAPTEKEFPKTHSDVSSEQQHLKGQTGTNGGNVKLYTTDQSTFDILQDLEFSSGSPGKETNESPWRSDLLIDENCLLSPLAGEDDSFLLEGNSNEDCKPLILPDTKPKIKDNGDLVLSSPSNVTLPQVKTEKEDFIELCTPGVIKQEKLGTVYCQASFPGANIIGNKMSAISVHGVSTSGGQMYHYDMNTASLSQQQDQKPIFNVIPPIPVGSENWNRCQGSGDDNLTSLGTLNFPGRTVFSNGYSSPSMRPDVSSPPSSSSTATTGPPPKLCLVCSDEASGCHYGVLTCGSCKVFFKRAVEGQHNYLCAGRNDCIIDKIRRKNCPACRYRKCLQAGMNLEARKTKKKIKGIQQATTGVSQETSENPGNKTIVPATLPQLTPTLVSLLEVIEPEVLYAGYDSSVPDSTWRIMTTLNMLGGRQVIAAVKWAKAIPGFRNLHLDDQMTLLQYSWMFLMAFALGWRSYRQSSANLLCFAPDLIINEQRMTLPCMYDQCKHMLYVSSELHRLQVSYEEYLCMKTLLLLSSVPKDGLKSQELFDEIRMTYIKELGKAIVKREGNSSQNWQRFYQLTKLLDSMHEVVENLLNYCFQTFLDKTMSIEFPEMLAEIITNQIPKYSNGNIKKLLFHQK

[5] = molecular target: Glucocorticoid receptor (Homo sapiens) (UniProt P04150); test: GR-EFC Redistribution (AID 451; calls by dose curve; further: potency means the concentration at half of the fitted maximal effect); settings: CHO-K1 GR-EFC translocation, beta-gal luminescence, 2 h
Method in brief: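 Translocation of GR-ED fusion to nuclear EA restores b-gal, read by luminescence after 1 h room-temperature detection. Engineered CHO-K1 biosensor cells, 1,000/well, exposed 2 h at 37 C to titrations up to 46 uM final.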

[6] = molecular target: Mitogen-activated protein kinase 10 (Mus musculus) (UniProt Q61831); test: JNK3 AlphaScreen Assay (AID 530); settings: JNK3 lysate, c-Jun phosphorylation; series mostly up to 11.4 µM;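 further: kinase came from lysate of stimulated human HepG2 cells; signal reports phosphorylation of biotinylated GST-cJun 1-79 at Ser73 with 10 µM ATP; on the % scale 0 is the no-effect control and ±100 the full control effect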
Method in brief: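 Kinase buffer: 20 mM Tris-HCl pH 7.6, 10 mM MgCl2, 1 mM DTT, 0.1 mM Na3VO4, 0.01% Tween-20; ATP 10 uM. Substrate biotin-GST-cJun(1-79), enzyme from activated HepG2 lysates. Detection by Ser73 phospho-antibody AlphaScreen.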

[7] = molecular target: 3',5'-cyclic-AMP phosphodiesterase 4B (Homo sapiens) (UniProt Q07343); test: qHTS Assay for Inhibitors of PDE-IV (AID 607; active means well fitted activation curve with a large enough effect in the main read-out, with a control signal flat, not every such curve was filed as active; further: % of control where 0% means no effect); settings: HEK293 ACTOne CNG channel cells, membrane potential fluorescence; series mostly up to 22.9 µM
Chain of 3',5'-cyclic-AMP phosphodiesterase 4B (Homo sapiens) (Q07343 whole entry, looked up): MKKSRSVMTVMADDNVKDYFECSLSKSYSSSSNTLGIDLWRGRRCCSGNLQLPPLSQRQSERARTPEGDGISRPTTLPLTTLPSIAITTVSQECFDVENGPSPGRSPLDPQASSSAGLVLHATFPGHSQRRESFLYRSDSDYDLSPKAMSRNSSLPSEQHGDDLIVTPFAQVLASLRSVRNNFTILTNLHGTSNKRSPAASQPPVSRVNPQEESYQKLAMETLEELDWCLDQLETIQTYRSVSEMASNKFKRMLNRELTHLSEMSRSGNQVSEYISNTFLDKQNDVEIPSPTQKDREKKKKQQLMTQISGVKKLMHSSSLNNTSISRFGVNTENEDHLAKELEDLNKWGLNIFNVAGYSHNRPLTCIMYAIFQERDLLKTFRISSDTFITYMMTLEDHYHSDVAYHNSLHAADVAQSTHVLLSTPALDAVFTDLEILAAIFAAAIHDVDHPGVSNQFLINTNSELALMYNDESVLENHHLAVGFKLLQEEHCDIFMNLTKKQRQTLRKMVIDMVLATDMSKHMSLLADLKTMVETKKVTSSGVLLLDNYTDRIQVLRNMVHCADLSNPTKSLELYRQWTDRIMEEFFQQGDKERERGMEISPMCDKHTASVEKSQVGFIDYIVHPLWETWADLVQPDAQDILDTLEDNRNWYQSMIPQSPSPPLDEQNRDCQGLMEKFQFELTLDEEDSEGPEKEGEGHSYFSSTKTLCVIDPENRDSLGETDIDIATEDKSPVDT
Method in brief: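 Cell-based read-out of cAMP via a modified cyclic nucleotide-gated channel and membrane potential dye (535/590 nm) in HEK293 cells expressing PDE4 endogenously. Compounds tested up to 22.9 uM final; 100 uM RO 20-1724 reference.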

[8] = molecular target: Cytochrome P450 2C19 (Homo sapiens) (UniProt P33261); test: qHTS Assay for Inhibitors and Substrates of Cytochrome P450 2C19 (AID 899; active means well fitted inhibition curve with a large enough effect; further: on the % scale 0 is the no-effect control and ±100 the full control effect; nearly all actives have a fitted effect of over 60% in size); settings: recombinant CYP2C19, luciferin-H EGE luminescence; series mostly up to 11.4 µM
Chain of Cytochrome P450 2C19 (Homo sapiens) (P33261 whole entry, looked up): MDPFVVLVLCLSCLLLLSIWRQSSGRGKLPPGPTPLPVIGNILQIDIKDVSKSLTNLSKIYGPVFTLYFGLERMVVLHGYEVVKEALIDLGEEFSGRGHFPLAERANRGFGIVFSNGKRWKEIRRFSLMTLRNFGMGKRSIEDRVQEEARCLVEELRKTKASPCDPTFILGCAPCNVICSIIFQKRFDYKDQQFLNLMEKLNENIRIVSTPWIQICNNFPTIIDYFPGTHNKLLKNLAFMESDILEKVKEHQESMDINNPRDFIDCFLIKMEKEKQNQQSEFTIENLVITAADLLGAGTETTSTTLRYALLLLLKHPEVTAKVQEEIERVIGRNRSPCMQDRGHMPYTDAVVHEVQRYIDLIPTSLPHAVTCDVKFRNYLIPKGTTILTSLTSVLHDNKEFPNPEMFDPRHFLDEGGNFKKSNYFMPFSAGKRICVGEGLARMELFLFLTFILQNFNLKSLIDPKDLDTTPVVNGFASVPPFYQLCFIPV
Method in brief: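 Reactions contain 5nM enzyme, 10uM Luciferin-H EGE (KM) and 50mM KPO4; compound preincubates 10 min at 37C, NADPH regeneration starts turnover for 60 min. Luminescence after detection reagent gives activity.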

O=C(O)c1ccc(N[C@H](c2ccccc2)c2ccc3cccnc3c2O)cc1
inactive: Potency [1] > 11.4 µM | activity change, negative = inhibition [2] -0.822% | activity, negative = inhibition [3] -17% | Potency [4] > 46 µM | Potency [5] > 9.22 µM | Potency [6] | Potency [7]

NC(CSS(=O)(=O)O)=N[C@@H]1C[C@H]2CC[C@@H]1C2
inactive: Potency [1] > 11.4 µM | activity change, negative = inhibition [2] 16.8% | activity, negative = inhibition [3] -5.27% | Potency [4] > 46 µM | Potency [5] > 9.22 µM | Potency [6] | Potency [7] | Potency [8]

N#Cc1ccc(CN2CC3(CCN(C(=O)c4cc(C(F)(F)F)cc(C(F)(F)F)c4)CC3)C2)cc1
inactive: Potency [1] > 11.4 µM | activity change, negative = inhibition [2] -21.3% | activity, negative = inhibition [3] 7.48% | Potency [5] > 46 µM | Potency [6] | Potency [7]
